Where “and” joins values, the source holds several entries; their conditions need not be identical. Equal values may be shown once. Some compounds were tested as several samples or in several runs, with calls that do not always agree. Calls of active or inactive are those of the source. The calls were made as follows: active = hit-call score of the fitted dose curve at least 0.9, where 1 is the maximum; inactive = score below 0.9.
read-out: Monokine induced gamma interferon (MIG), CXCL9 (gene 4283); test: BSK_SAg_MIG: BioMAP Diversity Plus: SAg Assay for Monokine induced gamma interferon (MIG) Biomarker Activity (AID 2283092); conditions: primary human HUVEC with PBMC; actives raise or lower the signal
Method: BSK_SAg is a cell-based, multiplexed-readout assay that uses umbilical vein endothelium and peripheral blood mononuclear cells, a human vascular primary cell co-culture, with measurements taken at 24 hours after chemical dosing in a 96-well plate.BSK_SAg_MIG is an assay component measured in the BSK_SAg assay. It measures MIG antibody related to regulation of gene expression using ELISA technology.Data from the assay component BSK_SAg_MIG was analyzed into 1 assay endpoint. This assay endpoint, BSK_SAg_MIG, was analyzed with bidirectional fitting relative to DMSO as the negative control and baseline of activity. Using a type of binding reporter, gain or loss-of-signal activity can be used to understand changes in the signaling as they relate to the gene CXCL9. Furthermore, this assay endpoint can be referred to as a primary readout, because this assay has produced multiple assay endpoints where this one serves a signaling function. To generalize the intended target to other relatable targets, this assay endpoint is annotated to the cytokine intended target family, where the subfamily is chemotactic factor.
The levels of cell surface (or secreted, indicated by the prefix "s") biomarker endpoints were measured by ELISA. Overt cytotoxicity to cells in confluent adherent cultures (all systems other than the BT system) was assessed by measuring total protein levels using sulforhodamine B (SRB) staining in parallel cultures at the time of biomarker measurements, indicated as SRB endpoints. For proliferation assays for adherent cell types, individual cell types are cultured at sub-confluence and relative cell numbers quantified by SRB staining at time points optimized for each system (48 h: 3C and CASM3C systems; 72 h: BT and HDF3CGF systems; 96 h: SAg system). SRB was performed by staining cells with 0.1% SRB after fixation with 10% TCA and reading wells at 560 nm.Viability and proliferation of PBMC (T cells) was quantified by Alamar Blue reduction for the SAg and BT systems. For PBMC viability (referred to as PBMC Cytotoxicity within the assay endpoint names), cells were plated (75,000/well in a 96-well plate) and then chemical samples added for 1 h before addition of activators, SEB and TSST-1 (20 ng/mL final concentration each). Cells were incubated for 90 h. Then, Alamar Blue (20 uL/well) (Invitrogen, Cat DAL1100) was added for 6 h, and the plates were read with a fluorescence microplate reader at 546/580 nm (excitation/emission). For PBMC proliferation, cells were plated and activated as above but incubated for only 16 h prior to addition of Alamar Blue. Plates were read after 6 h.

| Structure (SMILES) | outcome | AC50 |
| --- | --- | --- |
| CCOC(=O)C(Cl)Cc1cc(-n2nc(C)n(C(F)F)c2=O)c(F)cc1Cl (stereo not given) | inactive | – |
| N#Cc1nn(-c2c(Cl)cc(C(F)(F)F)cc2Cl)c(N)c1S(=O)C(F)(F)F (stereo not given) | – | 35 µM (active) |
| COC(=O)C=C(C)OP(=O)(OC)OC | inactive | – |
| CO/C=C(/C(=O)OC)c1ccccc1Oc1cc(Oc2ccccc2C#N)ncn1 | inactive | 34.9 µM (active) and 34.2 µM (active) and 30 µM (active) |
| COP(=S)(OC)Oc1nc(Cl)c(Cl)cc1Cl | inactive | – |
| N#Cc1cc(Br)c(O)c(Br)c1 | inactive | – |
| CCCC1COC(Cn2cncn2)(c2ccc(Cl)cc2Cl)O1 (stereo not given) | inactive | – |
| N#CC(CCc1ccc(Cl)cc1)(Cn1cncn1)c1ccccc1 (stereo not given) | inactive | – |
| Cc1cc(Cl)ccc1OCC(=O)O | inactive | – |
| CCCCOC(=O)c1ccccc1C(=O)OCCCC | inactive | – |
| CC1=C(C(=O)Nc2ccccc2)SCCO1 | inactive | – |
| CCc1nn(C)c(C(=O)NCc2ccc(C(C)(C)C)cc2)c1Cl | – | 34.7 µM (active) |
| CCNc1nc(Cl)nc(NCC)n1 | inactive | – |
| CCOc1cc(Oc2ccc(C(F)(F)F)cc2Cl)ccc1[N+](=O)[O-] | inactive | – |
| Cc1ccc(-c2c(Cl)nc(C#N)n2S(=O)(=O)N(C)C)cc1 | – | 28.8 µM (active) |
| C#CCOS(=O)OC1CCCCC1Oc1ccc(C(C)(C)C)cc1 (stereo not given) | – | 16.7 µM (active) |
| Cc1c(F)c(F)c(COC(=O)C2C(/C=C(\Cl)C(F)(F)F)C2(C)C)c(F)c1F (stereo not given) | inactive | – |
| COc1nc(C)nc(NC(=O)NS(=O)(=O)c2ccccc2CCC(F)(F)F)n1 | inactive | – |
| O=C(O)c1nc(Cl)ccc1Cl | inactive | – |
| O=C(Nc1ccccc1)Nc1ccnc(Cl)c1 | inactive | – |

| Structure (SMILES) | outcome | AC50 |
| --- | --- | --- |
| COC(=O)C(C)Oc1ccc(Oc2ccc(Cl)cc2Cl)cc1 (stereo not given) | inactive | – |
| CC1COC(Cn2cncn2)(c2ccc(Oc3ccc(Cl)cc3)cc2Cl)O1 (stereo not given) | – | 31.3 µM (active) |
| Fc1ccc(Oc2ccnc3cc(Cl)cc(Cl)c23)cc1 | – | 30.6 µM (active) |
| C=CCC1=C(C)[C@@H](OC(=O)[C@@H]2[C@@H](C=C(C)C)C2(C)C)CC1=O | – | 38.9 µM (active) |
| COc1nc(C)nc(NC(=O)NS(=O)(=O)c2ccccc2Cl)n1 | inactive | – |
| CCOC(=O)CC(SP(=S)(OC)OC)C(=O)OCC (stereo not given) | inactive | – |
| CCCN(CCC)c1c([N+](=O)[O-])cc(S(N)(=O)=O)cc1[N+](=O)[O-] | – | 39.5 µM (active) [middle of 4 runs] |
| CN(C)C(=S)SSC(=S)N(C)C | – | 36.6 µM (active) |
| CC(Oc1ccc(Cl)cc1Cl)C(=O)O (stereo not given) | inactive | – |
| CCCCNC(=O)OCC#CI | – | 35.1 µM (active) and 36.5 µM (active) |
| COP(N)(=O)SC (stereo not given) | inactive | – |
| C=CCC1=C(C)C(OC(=O)C2C(C=C(C)C)C2(C)C)CC1=O (stereo not given) | – | 39.6 µM (active) [middle of 4 runs] |
| CS/C(C)=N/OC(=O)N(C)SN(C)C(=O)O/N=C(\C)SC | – | 35.6 µM (active) |
| CON(C)C(=O)Nc1ccc(Cl)c(Cl)c1 | inactive | – |
| CCCCNC(=O)n1c(NC(=O)OC)nc2ccccc21 | inactive | – |
| Oc1ccccc1-c1ccccc1 | inactive | – |
| COc1nc(NC(C)C)nc(NC(C)C)n1 | inactive | – |
| COC(=O)N(OC)c1ccccc1COc1ccn(-c2ccc(Cl)cc2)n1 | – | 11.9 µM (active) |
| CC(C)C1(C)N=C(c2nc3ccccc3cc2C(=O)O)NC1=O (stereo not given) | inactive | – |
